# Source: PubChem BioAssay AID1030 (National Center for Advancing Translational Sciences (NCATS), 2008)
# About 16,000 (7.3%) of roughly 220,000 compounds were called active. Entries that show only a call come without a potency. Not shown: some 25% with an inconclusive outcome. The call rests on the fitted dose curve; in most records, active means well fitted inhibition curve with a large enough effect (not every such curve was filed as active); inconclusive means small, poorly fitted or top-dose-only effect, or another doubt; inactive means no such curve, though single readings can be large or run the other way. Only a selection was taken, and actives are over-represented in it overall.
# Target: Aldehyde dehydrogenase 1A1 (Homo sapiens) (UniProt P00352)
# Sequence (P00352 whole entry, looked up): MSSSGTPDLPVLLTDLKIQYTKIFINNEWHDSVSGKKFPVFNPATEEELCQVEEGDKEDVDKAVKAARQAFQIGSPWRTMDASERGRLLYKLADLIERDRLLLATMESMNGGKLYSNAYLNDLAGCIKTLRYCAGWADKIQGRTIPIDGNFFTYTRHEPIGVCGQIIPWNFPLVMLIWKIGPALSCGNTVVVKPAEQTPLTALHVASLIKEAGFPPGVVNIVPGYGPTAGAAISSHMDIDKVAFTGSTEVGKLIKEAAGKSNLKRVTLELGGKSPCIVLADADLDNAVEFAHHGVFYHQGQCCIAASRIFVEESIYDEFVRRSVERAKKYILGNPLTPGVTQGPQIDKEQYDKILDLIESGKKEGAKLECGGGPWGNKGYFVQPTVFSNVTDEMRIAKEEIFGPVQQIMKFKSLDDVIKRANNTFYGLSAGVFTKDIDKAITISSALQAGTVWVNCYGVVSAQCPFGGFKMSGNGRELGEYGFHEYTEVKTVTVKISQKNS
# Assay: qHTS Assay for Inhibitors of Aldehyde Dehydrogenase 1 (ALDH1A1)
# Conditions: Purified ALDH1A1, NADH fluorescence, propionaldehyde substrate; series mostly up to 75.3 µM
# Potency means the concentration at half of the fitted maximal effect.
Compound,Potency,"activity, negative = inhibition"
O=c1oc2ccccc2c(O)c1C(c1ccccc1O)c1c(O)c2ccccc2oc1=O,inactive,
CCCCC(=O)N/N=C/c1c(O)n(CC)c(=S)n(CC)c1=O,inactive,
CC1(C)C(c2ccccc2)=NC(c2cccnc2)=[N+]1[O-],inactive,
Cc1cccc(N2C(=O)NC(=O)/C(=C\c3cnn(-c4ccccc4)c3)C2=O)c1,7.08 µM (active),
O=C1C2(Cl)C3(Cl)C4(Cl)C(Cl)(Cl)C5(Cl)C3(Cl)C1(Cl)C5(Cl)C24Cl (stereo unspecified),inactive,
O=C(O)C1C2CCC(O2)C1C(=O)O (stereo unspecified),inactive,
C[C@@H]1C[C@@H]2O[C@H]2/C=C\C=C\C(=O)Cc2c(Cl)c(O)cc(O)c2C(=O)O1,inactive,
CC(C(=O)Nc1ccc(Cl)cc1Cl)N1CC=C(c2ccccc2)CC1 (stereo unspecified),inactive,
Cc1cc(C=C2C(=O)NC(=O)NC2=O)c(C)n1-c1ccncc1,14.1 µM (active),
ClC(Cl)(Cl)c1ccccc1,inactive,
CC(C)CCC1(CCN)C(=O)NC(=O)NC1=O,,0.154% [at 13.5 µM] (inactive)
CC(=O)NC(=O)NC(C)Cc1ccccc1 (stereo unspecified),inactive,
Cc1cccc2c3c(ccc12)C1=C(C(=O)C3=O)C(C)CO1 (stereo unspecified),17.8 µM (active),
CCN(CC)P(=O)(Oc1cccc(C)c1)N(CC)CC,inactive,
O=C(NCC(c1cccnc1)N1CCN(c2ccccc2)CC1)Oc1ccccc1 (stereo unspecified),inactive,
CCCCCCCCCCCCCC(=O)O[C@@H]1[C@@H](C)[C@@]2(O)[C@@H](C=C(CO)C[C@]3(O)C(=O)C(C)=C[C@@H]23)[C@@H]2C(C)(C)[C@]12OC(C)=O,inactive,
O=C(CSC1c2ccccc2-c2ccccc21)N/N=C/c1ccccc1,inactive,
COC1=C[C@]23CCCN2CCc2cc4c(cc2[C@@H]3[C@@H]1O)OCO4,inactive,
CN(C)c1ccc(/C=C2\CC3C4CC=C5CC(O)CCC5(C)C4CCC3(C)C2=O)cc1 (stereo unspecified),inactive,
CCOC(=O)C1CN(C)CCC1=O (stereo unspecified),inactive,
COc1cc2c(cc1OC)[C@@H]1C(=O)c3ccc(O)c(CC=C(C)C)c3OC1CO2 (stereo partly specified),inactive,

Compound,Potency,"activity, negative = inhibition"
CC1CCCCN1Cc1cccnc1 (stereo unspecified),inactive,
CCN1C[C@]2(COC)C(O)C[C@H](OC)[C@@]34C5C[C@]6(O)C(OC)C(O)[C@](OC(C)=O)(C5C6OC(=O)c5ccccc5)C(C(OC)C23)C14 (stereo partly specified),inactive,
CC(C)(Cc1c[nH]c2ccc(Cl)cc12)NCCOc1ccccc1OCC1CC1,inactive,
CCOC(=O)C(O)(c1ccc(N=Cc2ccccc2O)c(C)c1)C(F)(F)F (stereo unspecified),inactive,
O=C(CN1CCCC1=O)NCCc1ccccc1,inactive,
C[C@H]1CC[C@@]2(NC1)O[C@@H]1C[C@H]3[C@@H]4CC=C5C[C@@H](O)CC[C@]5(C)[C@@H]4CC[C@]3(C)[C@@H]1[C@@H]2C,inactive,
CCOCCc1c(O)[nH]c(=S)[nH]c1=O,inactive,
C=CCSSCC=C,6.31 µM (active),
COC(=O)c1ccc2[se]c(CC3CCCCC3)c(I)c2c1,inactive,
Cc1cc(-c2ccc(N)c(C)c2)ccc1N,28.2 µM (active),
Cc1ccc(-n2c(-c3ccc([N+](=O)[O-])cc3)nc3ccccc3c2=O)cc1,7.51 µM (active),
O=C(C1CC(=O)N(C2CCCC2)C1)N1CCC2(CC1)OCCO2 (stereo unspecified),inactive,
CCOC(=O)c1ncn2c1[C@@H]1CCCN1C(=O)c1cc(OC)ccc1-2,inactive,
CCCn1c(C(=O)c2ccccc2OC)nc2ccccc21,inactive,
COC1=C[C@@H]2[C@@H]3Cc4ccc(OC)c(O)c4[C@]2(CCN3C)CC1=O,inactive,
NCC(O)c1ccc(O)cc1 (stereo unspecified),inactive,
Cc1cc(C)cc(NC(=S)NC2CC3CCCC(C2)N3Cc2cccs2)c1 (stereo unspecified),inactive,
Cn1c(O)c(C=NCCCC(=O)O)c(=O)n(C)c1=O,inactive,
c1ccc2sc(N3CCNCC3)nc2c1,inactive,
O=Cc1cn(Cc2ccc(F)cc2Cl)c2ccccc12,3.16 µM (active),
